High-throughput results: PubChem, National Center for Advancing Translational Sciences (NCATS)
The list is not random: actives were taken first. Their share in the collection is about 12%.
BAZ2B inh: qHTS Assay for Inhibitors of BAZ2B. Bromodomain adjacent to zinc finger domain protein 2B (Homo sapiens), Q9UIF8. AlphaScreen BAZ2B-H3K14Ac peptide displacement. Potency, µM (highest dose often 114 µM), inactives show top-dose activity change, negative = inhibition, actives largely listed as inhibitors. hit rate 4.4% among 360,000. AID 504333, 2011; note: % is set by controls: 0 for no effect and ±100 for the full control effect; nearly all actives have a fitted effect of over 60% in size
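Inhibition is scored as reduced AlphaScreen emission. The BAZ2B/b-H3(5-23)K14Ac complex (50 nM each) in PBS pH 7.4, 0.01% Tween-20 meets compound (up to 110 uM) for 30 min at RT before bead addition.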
JMJD2A Tudor inh: qHTS Assay for Inhibitors of JMJD2A-Tudor Domain; Lysine-specific demethylase 4A (Homo sapiens), O75164; AlphaScreen JMJD2A-Tudor / H3K4me3 peptide binding; Potency, µM (highest dose often 114 µM), without a hit: at the highest dose activity change, negative = inhibition, usual class: inhibitors; hit rate 4.4% among 390,000; note: % is set by controls: 0 for no effect and ±100 for the full control effect; nearly all actives have a fitted effect of over 50% in size
Target sequence (O75164 whole entry, looked up, the tested form may be a part): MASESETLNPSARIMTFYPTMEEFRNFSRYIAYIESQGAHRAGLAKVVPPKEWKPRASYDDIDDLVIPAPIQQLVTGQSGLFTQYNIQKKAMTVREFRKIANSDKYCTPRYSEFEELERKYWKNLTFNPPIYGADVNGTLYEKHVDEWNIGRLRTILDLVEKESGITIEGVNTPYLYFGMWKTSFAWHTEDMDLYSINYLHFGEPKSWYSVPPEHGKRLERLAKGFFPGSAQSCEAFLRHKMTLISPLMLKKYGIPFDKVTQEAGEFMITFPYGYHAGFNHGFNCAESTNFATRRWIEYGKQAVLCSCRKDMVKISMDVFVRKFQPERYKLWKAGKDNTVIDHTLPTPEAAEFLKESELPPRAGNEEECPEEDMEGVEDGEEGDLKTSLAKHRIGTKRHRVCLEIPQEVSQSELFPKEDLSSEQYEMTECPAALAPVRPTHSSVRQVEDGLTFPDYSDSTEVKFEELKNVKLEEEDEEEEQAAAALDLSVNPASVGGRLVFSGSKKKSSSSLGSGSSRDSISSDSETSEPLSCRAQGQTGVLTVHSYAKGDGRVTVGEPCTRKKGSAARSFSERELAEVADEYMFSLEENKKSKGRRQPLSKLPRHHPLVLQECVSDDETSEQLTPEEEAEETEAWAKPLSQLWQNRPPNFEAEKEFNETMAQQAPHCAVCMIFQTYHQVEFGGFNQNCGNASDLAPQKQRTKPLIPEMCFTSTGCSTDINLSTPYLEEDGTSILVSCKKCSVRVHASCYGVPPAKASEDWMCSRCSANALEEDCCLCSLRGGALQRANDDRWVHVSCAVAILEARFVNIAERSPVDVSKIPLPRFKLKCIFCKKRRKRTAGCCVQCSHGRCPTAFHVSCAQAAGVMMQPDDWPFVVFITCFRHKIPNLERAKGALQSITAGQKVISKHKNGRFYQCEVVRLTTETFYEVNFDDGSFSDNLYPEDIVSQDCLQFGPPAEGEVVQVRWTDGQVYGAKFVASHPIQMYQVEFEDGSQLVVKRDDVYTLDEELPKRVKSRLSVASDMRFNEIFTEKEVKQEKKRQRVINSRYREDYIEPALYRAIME
HP1b chromo inh: HTS for Inhibitors of HP1-beta Chromodomain Interactions with Methylated Histone Tails | Chromobox protein homolog 1 (Homo sapiens), P83916 | AlphaScreen HP1-beta / biotin-H3K9me3 peptide binding | Potency, µM (doses to about 114 µM), without a hit: top-dose activity change, negative = inhibition, most hits filed as inhibitors | hit rate 0.56% among 390,000; note: nearly all actives have a fitted effect of over 70% in size
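HP1-beta protein (50 nM final) preincubated 30 min at room temperature with biotinylated H3(1-18)K9me3 peptide (50 nM) in PBS pH 7.4, 0.01% Tween-20, then compound added for 30 min. AlphaScreen streptavidin donor/nickel chelate acceptor beads (10 ug/mL final), 30 min dark, luminescence read.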
Sfp PPTase inh: qHTS Assay for Inhibitors of Bacillus subtilis Sfp phosphopantetheinyl transferase (PPTase); 4'-phosphopantetheinyl transferase ffp (Bacillus subtilis), Q9F4F7; Biochemical Sfp PPTase activity, qHTS; hit rate 3.5% among 310,000; Potency, µM, inactives show largest response in the series, negative = inhibition, most hits filed as inhibitors;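 note: the enzyme is Sfp with the accession as filed and its product quenches rhodamine fluorescence; 0% = enzyme reaction without inhibitor and -100% = no enzyme wells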
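Fluorescence-quenching assay with 15 nM Sfp, 5 uM rhodamine-CoA and 12.5 uM BHQ-2-labelled ybbR peptide in pH 7.6 Hepes/MgCl2 buffer. Enzyme was pre-incubated with compound for 15 min at room temperature. Rate was taken from the 30-min fluorescence change (525/598 nm).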
L3MBTL1 block: qHTS Assay for the Inhibitors of L3MBTL1; AID 485360, 2010; hit rate 0.66% among 230,000; AlphaScreen L3MBTL1–H3K9me1 peptide binding; Potency, µM (series often up to 57.1 µM), for the others: at the top dose activity, negative = inhibition, most hits filed as inhibitors; Lethal(3)malignant brain tumor-like protein 1 (Homo sapiens), Q9Y468; note: % is set by controls: 0 for no effect and ±100 for the full control effect; nearly all actives have a fitted effect of over 60% in size
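AlphaScreen assay: L3MBTL1 (50 nM final) was preincubated 30 min at room temperature with biotinylated H3(1-15)K9me1 peptide (75 nM final), then 30 min with library compounds; streptavidin donor and nickel chelate acceptor beads (10 ug/mL final) added, 30 min dark.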
G9a inh: qHTS Assay for Inhibitors of Histone Lysine Methyltransferase G9a; Histone-lysine N-methyltransferase EHMT2 (Homo sapiens), Q96KQ7; G9a H3K9 monomethylation, AlphaScreen, 2 h; Potency, µM (titrated, usually from 102 µM), for the others: at the top dose activity, negative = inhibition, usual class: inhibitors; hit rate 8.8% among 350,000; note: % is set by controls: 0 for no effect and ±100 for the full control effect; nearly all actives have a fitted effect of over 75% in size
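AlphaScreen detection with an anti-monomethyl H3K9 antibody quantified product after a 2 h room-temperature reaction containing 500 nM biotinylated H3K9 peptide, 20 µM SAM and 20 nM enzyme, which had been preincubated 15 min with compound.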
* marks the source's active call; other numbers are inactive results; ? = inconclusive; · = not tested or not shown; ! = not confirmed by another sample; [ ] = another dose, or the depositor's remark. Calls come from the whole dose curve; as a rule, active = well fitted curve in the direction sought with a large enough effect; inconclusive = small, poorly fitted or top-dose-only effect, or another doubt; inactive = no such curve, though single readings can be large; an effect the other way counts as inactive or inconclusive. Potency is the fitted concentration of half-maximal effect.

SMILES	BAZ2B inh	JMJD2A Tudor inh	HP1b chromo inh	Sfp PPTase inh	L3MBTL1 block	G9a inh
Cc1ccccc1CCNC(=O)C1CCN(S(=O)(=O)c2ccc(-n3cnnn3)cc2)CC1	-1%	3%	38%	-4%	·	-29%[2.33 µM]
CCc1c(C)nc2cc(-c3ccc(OC)c(OC)c3)nn2c1NCC1CC1	-37%	?	-9%	22µM*	·	56µM*
Oc1ccccc1C=NCCN=Cc1ccccc1O	-32%	-16%[11.4 µM]	15%	20%	-5%	13%
Cc1cc(Br)ccc1OCCn1ccnc1	50µM*	4.5µM*	22µM*	9%	-7%	32µM*
COC(C(=O)N/N=C(\C)c1ccc(O)cc1)c1ccccc1 (stereo unspecified)	5%	-5%	58%	-2%	6%	9%[59 µM]
CCOC(=O)CC1(C)NC(C(=O)O)C(C)(C)S1 (stereo unspecified)	·	5µM*	-13%	·	·	·
CCn1c(=O)n(CC)c2cc(N3CCCC3)c(NC(=O)c3ccccc3F)cc21	?	56µM*	?	-16%	·	40µM*
CCOc1ccc(C(=O)Nc2c(C(=O)c3ccccc3)oc3ccccc23)cc1	5%	29%	44%	·	·	12%[59 µM]
COc1ccc(OC)c(Nc2nc(NCc3ccco3)c3ccccc3n2)c1	40µM*	50µM*	?	?	-10%	?
O=C1CC(NS(=O)(=O)c2cccnc2)CN1c1ccc(Cl)cc1 (stereo unspecified)	9%	1%	26%	·	11%	-8%
CCOc1ccc(C2=CC(=O)C[C@H](c3ccc(OC)cc3)C2)cc1	1%	-8%	33%	·	7%	26%[2.33 µM]
Cc1c(-c2ccc(Cl)cc2)oc(=O)c2c(N)n(-c3ccccc3)nc12	50µM*	-34%	5%	-10%	-2%	-8%[59 µM]
Cc1cccc(NC(=O)c2ccc(C(=O)Nc3cccc(C)c3C)cc2)c1C	3%	-20%	-10%	·	·	-28%[59 µM]
Cc1cccc(Nc2nc(N)nc(CN3CCN(c4ccccc4)CC3)n2)c1	-112%	56µM*	?	-5%	-20%	?
N#CC1=C(C2CC2)CC(c2ccccc2)C(C#N)=C1N (stereo unspecified)	1%	-8%	52%	4%	-7%	50µM*
Cc1ccc(C(=O)N/N=C/c2nc3ccccc3n2C)cc1	?	63µM*	47%	-26%	-1%	33%[12.7 µM]
COc1ccc(O[C@H]2C=C[C@@H](c3ccccc3)O[C@H]2COC(=O)CC/C(C)=N\O[C@@H](C)c2cn([C@H]3COC[C@H]3O)nn2)cc1	·	·	·	-8%	·	·
CCOc1ccc(C2c3c(-c4ccc(C)cc4)n[nH]c3C(=O)N2c2ccc(Cl)cc2)cc1 (stereo unspecified)	·	-30%	26%	·	·	-29%[59 µM]
COc1cccc(-n2ccnc2SCC(=O)Nc2cc(C)on2)c1	-29%	-27%	1%	15%	-9%	-28%
CC(C)(C)c1nn(-c2ccccc2)c2[nH]c(=O)c(C=O)cc12	-12%	0%	47%	16%	·	?
CCCCCc1nnc(NC(=O)Cc2ccc([N+](=O)[O-])cc2)s1	-2%	-32%	6%	-7%	5%	45µM*
CCOc1cc(/C=C(/C#N)c2ccc(F)cc2)ccc1OCc1ccc(C(=O)O)o1	-5%	-28%	10%	-1%	-10%	-7%
Cc1ccc(C(=O)NNC(=S)NC(=O)c2ccc(Cl)cc2)cc1	5%	-27%	2%	17%	1%	40µM*
Cc1cc(N2C(=O)C(O)=C(C(=O)c3cc4ccccc4o3)C2c2cccc(Br)c2)no1 (stereo unspecified)	?	?	-14%[57 µM]	5%	·	9%[0.0925 µM]
COc1ccccc1C(CNC(=O)C(C)Oc1ccc(Br)cc1)N1CCCC1 (stereo unspecified)	-6%	-24%	20%	·	1%	?
SMILES	BAZ2B inh	JMJD2A Tudor inh	HP1b chromo inh	Sfp PPTase inh	L3MBTL1 block	G9a inh
CSc1cccc(N2CC(C(=O)N(Cc3nnc(-c4ccccc4Cl)o3)C3CC3)CC2=O)c1 (stereo unspecified)	-15%	-20%	5%	-1%	·	·
COc1cc(C(=O)Oc2c(CN3CCOCC3)cc(Cl)c3cccnc23)cc(OC)c1OC	20µM*	56µM*	17%	6%	·	-16%
CCOc1ccccc1NC(=O)c1c(NC(=O)c2ccccc2C)sc2c1CCC(C)C2 (stereo unspecified)	4%	-12%	15%	·	·	14µM*
O=C1NC(=O)c2c(Br)c(Br)c(Br)c(Br)c21	·	-10%	12%[57 µM]	·	·	·
CCOC(=O)C1=NNC(C(=O)c2ccc(C)cc2)C1c1ccc(OC)cc1 (stereo unspecified)	-33%	-12%	20%	6%	·	50µM*
O=C(Nc1ccc(N2CCOCC2)cc1)c1cccc(-n2cnnc2)c1	-22%	-15%	-11%	10%	·	45µM*
COCCNC(=S)c1ccc(Br)cc1	-15%	-31%	?	45µM*	4%	·
CCc1ccc(-c2csc(NC(=O)C3=NN(c4ccccc4)C(=O)CC3)n2)cc1	-35%	-26%	36%	5%	-12%	-16%[59 µM]
COc1cc(/C=N/NC(=O)/C(=C/c2ccccc2)CCO)ccc1O	-3%	-11%	19%	14%	0%	25%[59 µM]
CCN(CC)C(=O)C1CCCN(Cc2ccc3ccccc3c2)C1 (stereo unspecified)	?	22µM*	3%	-4%	-4%	?
CCCn1nc(C(=O)N(C)CC(=O)Nc2ccc(OCC)c(OCC)c2)c2ccccc2c1=O	-20%	-12%	10%	·	-4%	-2%[12.7 µM]
Cc1ccc(S(=O)(=O)N(C)Cc2ccc(C(=O)N/N=C3\CC(=O)CC(C)(C)C3)cc2)cc1	8%	-3%	40%	-3%	8%	20%
O=C(O)CP(=O)(O)O	?	?	15%	-2%	-1%	13µM*!
COc1ccc(CCNC(=O)CCn2c(=O)c3ccccc3n(Cc3c(C)cc(C)cc3C)c2=O)cc1OC	0%	-6%	16%	·	·	?
Cc1ccc(N2C(=O)c3ccccc3C2C(=O)c2ccc(O)cc2O)cc1 (stereo unspecified)	28µM*	79µM*	-8%	?	4.5µM*	?
C=CCn1c(SCC#N)nc2ccc(Cl)cc2c1=O	·	7%[57.1 µM]	21%[57 µM]	·	·	·
Cc1ccc(Nc2c(-c3c[nH]c4ccccc34)nc3cc(C)ccn23)cc1	?	25µM*	?	·	·	?
Cc1ccc(N(C(=O)c2snc(C(N)=O)c2N)C(C(=O)NC2CCCC2)c2ccco2)cc1 (stereo unspecified)	-31%	-16%	6%	-6%	·	6%
Cc1cccc(NC(=O)CCc2c(C)nc3nc(CNC(=O)c4cccc(F)c4)nn3c2C)c1	-2%	2%	48%	·	·	-1%[59 µM]
CC1C(=O)N2CCCc3cc(NC(=O)COc4ccc(Cl)cc4)cc1c32 (stereo unspecified)	-3%	-9%	15%	·	4%	50µM*
N#CCCn1c(=O)c(-c2ccccc2)nc2cnc(N3CCNCC3)nc21	·	·	·	9%	·	-10%[12.7 µM]
O=C(c1ccco1)N1CCN(Cc2nnc(-c3cccc(Br)c3)o2)CC1	7%	?	51%	12%	·	?
OC(CC#CCN1CCCC1)(c1ccccc1)c1ccccc1	-24%	-30%	26%	0%	-3%	28µM*
